{"source": "PubChem BioAssay (EPA / NIEHS)", "note": "Results filed as inconclusive are left out. Activity calls are given as the source filed them. Rule for the calls: active = hit-call score of the fitted dose curve at least 0.9, where 1 is the maximum; inconclusive = response in the unintended direction; inactive = score below 0.9.", "data": [{"experiment": "ACEA_ER_AUC_viability: ACEA Biosciences xCELLigence Real-Time Cell Analysis on Estrogen Receptor Agonism for Viability (AID 2283782);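 note: hit means loss of impedance signal meaning reduced cell growth or viability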", "how_it_was_run": "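Read-out: real-time electrical impedance (RT-CES) area under curve, loss of signal taken as reduced viability, normalized to DMSO baseline. T-47D cells, charcoal-stripped serum medium, compounds up to 100 uM final, continuous exposure, 80 h.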", "values": [{"smiles": "CCc1ccccc1O", "outcome": "inactive"}, {"smiles": "N=C(N)c1ccc(OCCCCCOc2ccc(C(=N)N)cc2)cc1", "AC50": "63.5 µM (active)"}, {"smiles": "CC(C)(C)C1CCCCC1O", "note": "(centres undefined)", "AC50": "77.7 µM (active)"}, {"smiles": "OCC(F)(F)C(F)(F)C(F)(F)C(F)(F)C(F)(F)C(F)(F)C(F)(F)C(F)(F)C(F)(F)C(F)(F)C(F)(F)F", "AC50": "16.6 µM (active)"}]}]}
